This passage reports outcome and AC50 results from PubChem BioAssay (EPA / NIEHS).

Records with an inconclusive call do not appear. Active and inactive are the calls of the source. Rule for the calls: active = hit-call score of the fitted dose curve at least 0.9, where 1 is the maximum; inconclusive = response in the unintended direction; inactive = score below 0.9.

The target of experiment [1] is rat Adrenergic Receptor, Beta (Adrb), Non-selective Binding, Adrb1 (gene 24925) (UniProt P18090). The experiment is described as follows: NVS_GPCR_rAdrb_NonSelective: NovaScreen (NVS) G Protein-Coupled Receptor Assay for rat Adrenergic Receptor, Beta (Adrb), Non-selective Binding (AID 2283298). An outline of the steps: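 Non-selective beta-adrenergic radioligand binding in rat cortical membranes, 1 h incubation, filter-based scintillation read-out. Primary screen 25 uM in duplicate; hits retested in concentration-response up to 50 uM, DMSO baseline.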

The target of experiment [2] is rat Gamma-Aminobutyric Acid Type B Receptor (GABBR), Gabbr1 (gene 81657) (UniProt Q9Z0U4). The experiment is described as follows: NVS_GPCR_rGABBR: NovaScreen (NVS) G Protein-Coupled Receptor Assay for rat Gamma-Aminobutyric Acid Type B Receptor (GABBR) (AID 2283301). On the procedure: NVS_GPCR_rGABBR is a biochemical, single-readout assay that uses extracted gene-proteins from Rat cortical membranes in a tissue-based cell-free assay. Measurements were taken 1 hour after chemical dosing in a 96-well plate.NVS_GPCR_rGABBR is one of one assay component(s) measured or calculated from the NVS_GPCR_rGABBR assay. It is designed to make measurements of radioligand binding, a form of binding reporter, as detected with scintillation counting signals by Filter-based radiodetection technology.Data from the assay component NVS_GPCR_rGABBR was analyzed into 1 assay endpoint. This assay endpoint, NVS_GPCR_rGABBR, was analyzed in the positive analysis fitting direction relative to DMSO as the negative control and baseline of activity. Using a type of binding reporter, loss-of-signal activity can be used to understand changes in the binding as they relate to the gene Gabbr1. Furthermore, this assay endpoint can be referred to as a primary readout, because the performed assay has only produced 1 assay endpoint. To generalize the intended target to other relatable targets, this assay endpoint is annotated to the gpcr intended target family, where the subfamily is metabotropic glutamate receptor. […]

Experiment [3] deals with rat Histamine Receptor (H3), Hrh3 (gene 85268) (UniProt Q9QYN8). The experiment is described as follows: NVS_GPCR_rH3: NovaScreen (NVS) G Protein-Coupled Receptor Assay for rat Histamine Receptor (H3) (AID 2283303). In outline: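 Rat forebrain membranes incubated 1 h with compound; radioligand displacement measured by filter-based scintillation counting. Single-concentration duplicates at 25 µM, then concentration-response up to 50 µM, relative to DMSO.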

Experiment [4] concerns the target Metabotropic glutamate receptor 1 (Rattus norvegicus) (UniProt P23385). The experiment is described as follows: NVS_GPCR_rmMGluR1: NovaScreen (NVS) G Protein-Coupled Receptor Assay for rat Glutamate Metabotropic Receptor 1 (MGluR1) (AID 2283305). In outline:
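Rat cerebellum membrane preparation, radioligand displacement binding read by filter-based scintillation counting 1 hour after dosing. Initial duplicate single-point screen at 25 uM, then concentration-response up to 50 uM; loss of signal versus DMSO baseline scored.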

rat Histamine Receptor (H3), Hrh3 (gene 85268), sequence (Q9QYN8 whole entry, looked up): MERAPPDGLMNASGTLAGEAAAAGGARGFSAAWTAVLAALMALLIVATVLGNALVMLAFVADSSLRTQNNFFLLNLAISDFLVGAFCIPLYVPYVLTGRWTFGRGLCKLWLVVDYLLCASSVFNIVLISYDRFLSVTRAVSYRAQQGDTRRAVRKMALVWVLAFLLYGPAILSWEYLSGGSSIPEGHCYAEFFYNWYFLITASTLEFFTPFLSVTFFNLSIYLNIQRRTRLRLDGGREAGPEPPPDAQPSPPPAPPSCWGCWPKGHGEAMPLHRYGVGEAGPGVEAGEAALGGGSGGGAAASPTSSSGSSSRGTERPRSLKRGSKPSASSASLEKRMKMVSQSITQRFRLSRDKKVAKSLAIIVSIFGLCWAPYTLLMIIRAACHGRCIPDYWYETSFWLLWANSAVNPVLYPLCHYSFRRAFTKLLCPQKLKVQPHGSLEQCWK
rat Adrenergic Receptor, Beta (Adrb), Non-selective Binding, Adrb1 (gene 24925), sequence (P18090 whole entry, looked up): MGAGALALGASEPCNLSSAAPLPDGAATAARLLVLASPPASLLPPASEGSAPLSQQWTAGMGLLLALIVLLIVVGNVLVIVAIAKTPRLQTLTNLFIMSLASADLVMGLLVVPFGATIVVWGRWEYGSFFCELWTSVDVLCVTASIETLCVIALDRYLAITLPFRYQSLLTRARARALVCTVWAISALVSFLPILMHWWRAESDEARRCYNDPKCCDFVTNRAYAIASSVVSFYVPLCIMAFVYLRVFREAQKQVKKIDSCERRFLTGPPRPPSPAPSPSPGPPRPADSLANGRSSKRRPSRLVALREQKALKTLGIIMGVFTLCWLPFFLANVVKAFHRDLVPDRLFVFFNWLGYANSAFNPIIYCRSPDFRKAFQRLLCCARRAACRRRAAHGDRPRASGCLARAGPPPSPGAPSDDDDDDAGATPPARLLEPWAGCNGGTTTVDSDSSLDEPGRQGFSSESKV
rat Gamma-Aminobutyric Acid Type B Receptor (GABBR), Gabbr1 (gene 81657), sequence (Q9Z0U4 whole entry, looked up): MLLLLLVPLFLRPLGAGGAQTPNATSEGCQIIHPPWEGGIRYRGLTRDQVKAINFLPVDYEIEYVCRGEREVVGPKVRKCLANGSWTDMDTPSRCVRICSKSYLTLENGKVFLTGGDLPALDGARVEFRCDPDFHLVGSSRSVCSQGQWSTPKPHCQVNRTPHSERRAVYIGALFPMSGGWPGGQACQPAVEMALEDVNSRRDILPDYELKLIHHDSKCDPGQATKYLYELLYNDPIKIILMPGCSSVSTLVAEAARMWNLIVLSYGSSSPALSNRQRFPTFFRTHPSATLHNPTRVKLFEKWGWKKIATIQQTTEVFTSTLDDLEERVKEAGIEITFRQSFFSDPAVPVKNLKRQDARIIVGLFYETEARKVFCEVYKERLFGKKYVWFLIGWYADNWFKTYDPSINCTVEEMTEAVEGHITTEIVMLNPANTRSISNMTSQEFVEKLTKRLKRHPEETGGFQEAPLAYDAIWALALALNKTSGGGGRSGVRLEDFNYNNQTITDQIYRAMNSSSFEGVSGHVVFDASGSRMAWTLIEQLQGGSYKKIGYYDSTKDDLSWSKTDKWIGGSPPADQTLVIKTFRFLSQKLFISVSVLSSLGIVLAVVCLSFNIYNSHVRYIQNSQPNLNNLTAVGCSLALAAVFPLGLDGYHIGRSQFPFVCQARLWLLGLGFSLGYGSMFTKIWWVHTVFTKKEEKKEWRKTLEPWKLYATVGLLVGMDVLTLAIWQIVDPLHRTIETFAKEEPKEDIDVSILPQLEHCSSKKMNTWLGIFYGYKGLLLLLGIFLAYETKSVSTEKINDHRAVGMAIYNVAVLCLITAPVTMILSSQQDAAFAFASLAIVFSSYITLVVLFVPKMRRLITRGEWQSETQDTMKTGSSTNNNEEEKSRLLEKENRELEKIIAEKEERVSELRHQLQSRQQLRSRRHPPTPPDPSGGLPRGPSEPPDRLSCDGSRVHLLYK
Metabotropic glutamate receptor 1 (Rattus norvegicus), sequence (P23385 whole entry, looked up): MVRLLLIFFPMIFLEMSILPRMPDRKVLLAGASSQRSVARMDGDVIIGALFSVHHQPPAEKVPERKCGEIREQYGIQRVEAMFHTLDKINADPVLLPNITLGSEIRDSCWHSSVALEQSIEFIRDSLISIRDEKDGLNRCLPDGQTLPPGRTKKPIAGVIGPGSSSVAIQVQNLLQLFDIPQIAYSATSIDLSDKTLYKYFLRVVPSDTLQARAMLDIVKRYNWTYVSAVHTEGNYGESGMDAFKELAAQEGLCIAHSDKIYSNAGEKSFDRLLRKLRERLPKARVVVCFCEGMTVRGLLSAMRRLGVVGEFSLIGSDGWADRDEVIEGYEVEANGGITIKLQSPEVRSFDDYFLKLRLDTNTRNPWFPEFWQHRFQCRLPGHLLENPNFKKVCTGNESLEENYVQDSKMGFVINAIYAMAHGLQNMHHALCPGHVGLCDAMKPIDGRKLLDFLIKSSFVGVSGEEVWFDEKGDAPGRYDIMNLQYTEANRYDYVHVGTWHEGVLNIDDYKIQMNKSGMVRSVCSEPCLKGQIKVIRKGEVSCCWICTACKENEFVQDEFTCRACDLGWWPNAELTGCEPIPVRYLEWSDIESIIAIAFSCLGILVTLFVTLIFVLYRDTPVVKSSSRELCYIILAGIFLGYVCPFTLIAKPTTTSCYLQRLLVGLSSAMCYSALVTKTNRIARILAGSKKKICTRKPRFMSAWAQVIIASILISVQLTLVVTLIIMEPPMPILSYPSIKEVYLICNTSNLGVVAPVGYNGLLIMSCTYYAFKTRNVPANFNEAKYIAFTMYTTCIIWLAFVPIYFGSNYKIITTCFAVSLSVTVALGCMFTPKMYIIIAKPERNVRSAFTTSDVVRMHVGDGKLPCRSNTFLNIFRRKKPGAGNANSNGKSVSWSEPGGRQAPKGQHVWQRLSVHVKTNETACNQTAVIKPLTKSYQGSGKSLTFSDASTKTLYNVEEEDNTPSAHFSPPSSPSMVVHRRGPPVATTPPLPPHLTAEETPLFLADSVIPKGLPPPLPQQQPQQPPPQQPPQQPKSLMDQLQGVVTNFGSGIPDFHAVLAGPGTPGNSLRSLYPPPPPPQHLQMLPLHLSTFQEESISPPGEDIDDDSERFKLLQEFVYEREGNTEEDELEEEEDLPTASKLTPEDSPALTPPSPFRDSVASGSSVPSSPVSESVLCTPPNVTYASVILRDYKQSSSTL

As to `CCNP(=S)(OC)O/C(C)=C/C(=O)OC(C)C` (configuration not stated), the compound was called inactive in experiment [1] and in experiment [2].

As a reminder, the AC50 is the concentration giving half of the maximal activity seen. As to `Cn1c(-c2ccccc2)cc(-c2ccccc2)[n+]1C`, in experiment [1], the AC50 was 9.62 µM (active). For the compound `CS(=O)(=O)c1ccc(C(=O)C2C(=O)CCCC2=O)c([N+](=O)[O-])c1`, in experiment [2], the call was inactive. `CCCN(CC)CC1COC2(CCC(C(C)(C)C)CC2)O1` (configuration not stated): in experiment [3], the AC50 is 12.2 µM (active). On to `O=C1C2CC=CCC2C(=O)N1SC(Cl)(Cl)Cl` (configuration not stated), for which, in experiment [3], the compound was called inactive. Also, the AC50 in experiment [4] is 25 µM (active).
